Among the data in PubChem BioAssay (NCATS) are Potency and activation values, retold here.

Structures are written as SMILES. Records with an inconclusive call do not appear. Values without a mark were called inactive. Calls of active or inactive are those of the source. Calls come from the whole dose curve; as a rule, active = well fitted curve in the direction sought with a large enough effect; inconclusive = small, poorly fitted or top-dose-only effect, or another doubt; inactive = no such curve, though single readings can be large; an effect the other way counts as inactive or inconclusive.

Test [1] deals with Rap guanine nucleotide exchange factor 3 (Homo sapiens) (UniProt O95398). The experiment in a line: Confirmatory qHTS for antagonist of cAMP-regulated guanine nucleotide exchange factor 3 (EPAC1) (AID 1645880).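 For activity, negative = inhibition: plate controls were DMSO only for no effect and full effect of the ATA control for full effect.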 Note: nearly all actives have a fitted effect of over 55% in size. Conditions: EPAC1 Rap1B-BODIPY-GDP exchange, fluorescence; activity, negative = inhibition: at 115 µM (top of the series). The gist of the method:
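Released BODIPY-GDP fluoresces less than Rap1-bound BODIPY-GDP; the signal is followed at 480/540 nm at 5-min intervals over 30 min, after 5 min at room temperature. Reactions contain 100 nM EPAC1, 250 nM RAP1B-BODIPY-GDP and 50 uM GDP; results are normalized to ATA and DMSO.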
On the technique in general: qHTS replaces the single test concentration by a dilution series.

The target is the same in test [2]. Kind of test: Confirmatory qHTS for agonist of cAMP-regulated guanine nucleotide exchange factor 3 (EPAC1) (AID 1645881).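 For activation: EPAC1 catalysed release of BODIPY-GDP from Rap1B seen as fluorescence loss; 100% = effect of cAMP agonist control.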 Note: nearly all actives have a fitted effect of over 75% in size.
Test [3] addresses Rap guanine nucleotide exchange factor 4 (Homo sapiens) (UniProt Q8WZA2). Kind of test: Confirmatory qHTS for agonist of cAMP-regulated guanine nucleotide exchange factor 4 (EPAC2) (AID 1645884). For activation: % is set by controls: 0 for no effect and ±100 for the full control effect.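 Note: nucleotide exchange releases bodipy-GDP from Rap1 and this lowers its fluorescence; nearly all actives have a fitted effect of over 65% in size.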
Test [4] has the same target. Kind of test: Confirmatory qHTS for antagonist of cAMP-regulated guanine nucleotide exchange factor 4 (EPAC2) (AID 1645885). Note: nearly all actives have a fitted effect of over 25% in size.
Test [5] has as its target Rap guanine nucleotide exchange factor 3 (Homo sapiens) (UniProt O95398). The experiment in a line: Counterscreen qHTS for agonist of cAMP-regulated guanine nucleotide exchange factor 3 (EPAC1) (AID 1645889). For activation: % of control where 0% means no effect. Note: nearly all actives have a fitted effect of over 40% in size. The gist of the method: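 Rap1B-BODIPY-GDP 250 nM + GDP 50 uM; cpds 7-pt, final 9.74 nM–152 uM (activator mode) or from 7.32 nM upwards (inhibitor mode); RT; FI 480/540 nm at 5 and 30 min, then ± cAMP, reread.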
(The purpose of a counterscreen is to sort out artefacts and off-target activity.)

Test [6] addresses Tumor susceptibility gene 101 protein (Homo sapiens) (UniProt Q99816). Kind of test: qHTS Assay for Iinhibitors of HIV-1 Budding by Blocking the Interaction of PTAP/TSG101: Hit Validation (AID 651600). Note: nearly all actives have a fitted effect of over 70% in size. The essentials: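 Measuring PTAP–Tsg101 interaction by FP: protein at 10 uM and fluorescent peptide at 50 nM (final), buffer 10 mM HEPES pH 7.5 with 0.15 M NaCl, 3 mM EDTA, 0.1 mM TCEP, 0.01% Tween 20; 20 min incubation, r.t.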
Potency is the fitted concentration of half-maximal effect.

Chain of Rap guanine nucleotide exchange factor 3 (Homo sapiens) (O95398 whole entry, looked up): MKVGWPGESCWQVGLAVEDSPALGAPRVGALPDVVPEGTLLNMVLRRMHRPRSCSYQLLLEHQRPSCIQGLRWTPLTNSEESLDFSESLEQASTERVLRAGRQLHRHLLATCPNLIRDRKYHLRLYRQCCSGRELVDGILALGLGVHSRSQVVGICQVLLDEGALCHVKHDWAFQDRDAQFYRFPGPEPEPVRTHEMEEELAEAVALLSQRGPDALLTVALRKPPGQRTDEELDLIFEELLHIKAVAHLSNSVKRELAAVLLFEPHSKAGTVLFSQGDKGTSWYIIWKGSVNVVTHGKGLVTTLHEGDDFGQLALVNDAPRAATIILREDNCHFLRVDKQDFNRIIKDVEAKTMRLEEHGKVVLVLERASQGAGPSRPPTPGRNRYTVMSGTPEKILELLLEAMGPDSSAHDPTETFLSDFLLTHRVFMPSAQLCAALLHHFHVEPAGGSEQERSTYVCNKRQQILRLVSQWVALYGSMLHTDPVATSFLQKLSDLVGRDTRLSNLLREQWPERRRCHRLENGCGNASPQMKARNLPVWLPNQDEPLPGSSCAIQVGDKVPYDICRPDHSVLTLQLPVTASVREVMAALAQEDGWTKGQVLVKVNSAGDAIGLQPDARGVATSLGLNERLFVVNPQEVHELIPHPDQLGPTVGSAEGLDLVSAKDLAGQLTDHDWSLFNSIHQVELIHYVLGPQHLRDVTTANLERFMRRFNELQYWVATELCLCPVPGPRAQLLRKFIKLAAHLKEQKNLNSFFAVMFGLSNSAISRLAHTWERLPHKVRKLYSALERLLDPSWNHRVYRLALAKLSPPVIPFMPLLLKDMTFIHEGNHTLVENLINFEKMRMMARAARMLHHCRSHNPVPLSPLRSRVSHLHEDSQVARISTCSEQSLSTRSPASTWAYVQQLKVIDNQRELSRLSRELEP
Chain of Rap guanine nucleotide exchange factor 4 (Homo sapiens) (Q8WZA2 whole entry, looked up): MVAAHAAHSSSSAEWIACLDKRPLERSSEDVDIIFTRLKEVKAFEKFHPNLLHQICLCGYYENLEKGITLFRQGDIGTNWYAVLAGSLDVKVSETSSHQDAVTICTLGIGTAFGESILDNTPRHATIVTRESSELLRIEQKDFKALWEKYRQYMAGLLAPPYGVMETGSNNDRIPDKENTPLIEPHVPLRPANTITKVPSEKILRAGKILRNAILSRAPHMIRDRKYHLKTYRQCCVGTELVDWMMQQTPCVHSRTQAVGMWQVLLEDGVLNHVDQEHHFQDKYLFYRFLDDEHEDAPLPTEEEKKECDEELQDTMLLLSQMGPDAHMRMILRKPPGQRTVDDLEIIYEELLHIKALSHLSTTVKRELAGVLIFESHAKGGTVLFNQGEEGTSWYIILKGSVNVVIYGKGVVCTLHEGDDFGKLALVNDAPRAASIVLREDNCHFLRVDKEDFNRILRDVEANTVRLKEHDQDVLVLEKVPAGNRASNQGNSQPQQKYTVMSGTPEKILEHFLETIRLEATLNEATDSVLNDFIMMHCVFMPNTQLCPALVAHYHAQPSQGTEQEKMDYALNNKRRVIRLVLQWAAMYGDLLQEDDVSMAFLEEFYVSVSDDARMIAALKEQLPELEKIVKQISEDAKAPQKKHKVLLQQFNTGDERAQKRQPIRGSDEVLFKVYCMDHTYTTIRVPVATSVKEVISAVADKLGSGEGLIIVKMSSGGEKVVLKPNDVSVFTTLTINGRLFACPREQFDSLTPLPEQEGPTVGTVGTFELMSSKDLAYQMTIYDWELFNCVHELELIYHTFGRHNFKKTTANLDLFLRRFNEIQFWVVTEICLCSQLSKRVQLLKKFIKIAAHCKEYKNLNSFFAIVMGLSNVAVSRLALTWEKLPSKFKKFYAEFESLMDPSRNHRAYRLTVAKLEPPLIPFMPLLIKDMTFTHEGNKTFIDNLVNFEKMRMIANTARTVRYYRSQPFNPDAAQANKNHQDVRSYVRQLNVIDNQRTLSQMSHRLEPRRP
Chain of Tumor susceptibility gene 101 protein (Homo sapiens) (Q99816 whole entry, looked up): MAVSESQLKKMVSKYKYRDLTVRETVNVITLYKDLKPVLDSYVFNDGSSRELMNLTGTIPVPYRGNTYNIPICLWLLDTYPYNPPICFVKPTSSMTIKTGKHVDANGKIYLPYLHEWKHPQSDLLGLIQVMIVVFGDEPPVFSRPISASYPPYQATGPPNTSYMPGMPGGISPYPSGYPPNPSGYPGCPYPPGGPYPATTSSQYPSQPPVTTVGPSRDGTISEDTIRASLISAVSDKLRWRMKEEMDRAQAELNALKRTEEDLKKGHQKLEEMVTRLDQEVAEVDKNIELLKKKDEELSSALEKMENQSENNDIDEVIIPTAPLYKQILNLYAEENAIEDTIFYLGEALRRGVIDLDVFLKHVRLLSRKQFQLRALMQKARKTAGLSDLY

In the case of `O=C(O)CN1C(=O)/C(=C\c2ccccc2OCc2ccc(Cl)cc2)SC1=S`, the values for the Potency in test [1] and in test [4] were 37.9 µM (active) and 42.6 µM (active), respectively. The Potency entry in test [2], in test [3] and in test [5] was “inactive” each time.

For the compound `O=C1C(Cc2ccccc2)SC(=Nc2ccccc2)N1c1ccccc1` (stereo unspecified), the Potency entry in test [1], in test [2] and in test [4] was “inactive” in each case. The activation in test [3] is 1.92% [at 17.1 µM, percent relative to cAMP agonist control]; in test [5], 18.1% [at 30.8 µM].

As for `Cc1cc(C)c(Nc2cc(S(=O)(=O)O)c(N)c3c2C(=O)c2ccccc2C3=O)c(C)c1`, the Potency in test [1] was 30.1 µM (active); in test [4], 75.7 µM (active). Also, the Potency result in test [2], in test [3] and in test [5] was “inactive” throughout.

For the compound `O=C(CSc1n[nH]c(-c2ccccc2)n1)c1ccc(O)c(O)c1`, the Potency in test [1] was 42.6 µM (active). For the same compound, the Potency result in test [2], in test [3], in test [4] and in test [5] was “inactive” each time.

With `COc1cc(OC)c(-c2c3cc(O)c(=O)cc-3oc3cc(O)c(O)cc23)cc1OC`, the Potency entry in test [1] and in test [4] was “inactive” each time. For the same compound, the Potency in test [2] is 89.1 µM (active); in test [3], 100 µM (active); in test [5], 70.8 µM (active).

With `O=C1N/C(=N/NC(=O)c2cccc3ccccc23)S/C1=C\c1ccccc1OCc1ccccc1`, in test [1], the Potency is 3.55 µM (active). The Potency entry in test [2] and in test [4] was “inactive” in each case. The activation in test [3] was 0.729% [at 17.1 µM, percent relative to cAMP agonist control]; in test [5], 8.81% [at 30.8 µM].

Turning to `CCn1c(O)c(/C=N/N=C/c2ccc(OC)cc2)c2cc(C3=NNC(=O)CC3)ccc21`, the Potency result in test [1], in test [4] and in test [5] was “inactive” each time. Further, the Potency is 89.1 µM (active) in test [2] and 100 µM (active) in test [3].

Consider `CCn1cc(SCC(=O)NCc2ccc3c(c2)OCO3)c2ccccc21`, for which the Potency entry in test [1], in test [2] and in test [4] was “inactive” throughout. The activation in test [3] is 0% [at 17.1 µM, percent relative to cAMP agonist control]; in test [5], 20.3% [at 30.8 µM].

For `CCCN(CCC)c1nc(-c2ccccn2)nc2ccccc12`, the Potency entry in test [1], in test [2] and in test [4] was “inactive” in each case. For the same compound, the activation in test [3] was -0.687% [at 17.1 µM, percent relative to cAMP agonist control]; in test [5], 0.395% [at 30.8 µM].

Turning to `O=[N+]([O-])c1ccc(N/N=C2/CCCCC2c2ccccn2)cc1` (stereo unspecified), the Potency result in test [1], in test [2] and in test [4] was “inactive” each time. The activation in test [3] was 2.03% [at 17.1 µM, percent relative to cAMP agonist control]; in test [5] it was -3.04% [at 30.8 µM].

With `CC1(Cc2ccccc2OC(F)(F)F)C(=O)Nc2ccc(-c3ccsc3)cc21` (stereo unspecified), the Potency in test [1] is 42.6 µM (active); in test [4], 33.8 µM (active). The Potency result in test [2], in test [3] and in test [5] was “inactive” throughout.

For the compound `O=S(=O)(O)c1cc(O)c(N=Nc2ccc(O)cc2O)c2ccccc12`, the values for the Potency in test [1] and in test [4] were 37.9 µM (active) and 21.3 µM (active), respectively. In addition, the Potency entry in test [2], in test [3] and in test [5] was “inactive” in each case.

Consider `Nc1ccc2cc3[nH]c4cc(N)ccc4c3nc2c1`, for which the Potency in test [6] was 0.366 µM (active); in test [2], 100 µM (active); in test [3], 100 µM (active); in test [5], 63.1 µM (active). Further, the Potency result in test [1] and in test [4] was “inactive” in each case.
